Source: PubChem BioAssay AID1566 (Sanford-Burnham Center for Chemical Genomics, 2009)
Several values for one entry are separate records, joined by “and”; a condition that tells them apart may be missing. Equal entries are not always repeated. The whole screen tested about 290,000 compounds, of which about 1,800 (0.62%) were called active. Cut-off read from the data, not from the text of the source: active = inhibition above about 50%; inactive = the rest. The sample as a whole holds a higher share of actives than the screen did. More than one record can exist for a structure, and the calls need not agree.

Assay: NOD2 signaling inhibitors, cell-based, luminescence, uHTS, HEK293 (AID 1566)
Details: HEK293 NOD2/NF-kB luciferase reporter, at 4 µM, stronger effect = higher value

| Structure (SMILES) | inhibition |
| --- | --- |
| Cc1ccc(S(=O)(=O)NNC(=O)c2ccccc2O)cc1 | 8.4% (inactive) |
| C=CCn1c(C)cc(C2=NNC(=NC(C)(C)C)SC2)c1C | 63.3% (active) |
| Cc1cc(C=C2C(=O)CCCC2=O)c(C)n1-c1ccccc1 | 1.8% (inactive) |
| Cc1c(O)nc(SCC(=O)Nc2cccc(C(F)(F)F)c2)n(-c2ccccc2)c1=O | -0.1% (inactive) |
| COc1ccc(NS(=O)(=O)c2ccc3c(c2)OCCO3)cc1OC | 52.2% (active) |
| CC(=O)Nc1cccc(-n2nnc(SCC(=O)Nc3ccccc3)n2)c1 | 0.6% (inactive) |
| CCOC(=O)c1c(C)n(C)c2ccc(OCC(O)CN3CCN(C)CC3)cc12 (stereo not drawn) | -0.5% (inactive) |
| O=S(=O)(c1ccc(Cl)cc1)N1CCN(S(=O)(=O)N2CCCCCC2)CC1 | -1.1% (inactive) |
| O=c1[nH]c(C2CCCN(S(=O)(=O)c3ccccc3)C2)nc2c1nnn2Cc1ccc2c(c1)OCCO2 (stereo not drawn) | 21.7% (inactive) |
| CCOc1ccccc1NC(=O)CCc1nnc2ccc(N3CCC4(CC3)OCCO4)nn12 | -11.6% (inactive) |
| Cc1nn(C)c(C)c1CCC(=O)N1CCCC(C(=O)c2cccc(OC(C)C)c2)C1 (stereo not drawn) | 14.2% (inactive) |
| COc1ccc(N/C(N)=N/c2nc(CSc3nnc(C)s3)cc(=O)[nH]2)cc1 | -37.9% (inactive) |
| Cc1c(CCC(=O)O)c(=O)oc2c(C)c(OCc3cc4c(cc3Cl)OCO4)ccc12 | 35% (inactive) |
| S=C(Nc1cc(Cl)ccc1Cl)Nn1cnnc1 | 16.1% (inactive) |
| Fc1ccccc1NC(=S)NNc1ncc(C(F)(F)F)cc1Cl | 13.7% (inactive) |
| Clc1ccc(-n2ncc3c(N4CCCC4)ncnc32)cc1 | 17.1% (inactive) |
| Cc1cccc(NC(=O)COC(=O)C2C3CC4OC(=O)C2C4C3)c1C (stereo not drawn) | -27.4% (inactive) |
| Cc1cc(C(=O)COC(=O)c2ccc3c(c2)OCO3)c(C)n1Cc1cccs1 | -8.7% (inactive) |
| CCCn1c(=O)c(C(=O)Nc2cnccn2)c(O)c2ccccc21 | -10.4% (inactive) |
| Cc1cc(C2=NNC(=Nc3ccccc3)SC2)c(C)n1C | -60.1% (inactive) |
| N/C(=N\N=C/c1ccc(Br)cc1)N/N=C\c1ccc(Br)cc1 | -5.9% (inactive) |
| CCCNC(=O)c1cc(S(=O)(=O)N2CCc3ccccc32)cn1C | 52.1% (active) |
| C#CC(=O)N(c1ccc(OC)c(OC)c1)C(C(=O)NC1CCCC1)c1cccs1 (stereo not drawn) | -0.2% (inactive) |
| O=C(O)c1cc(-c2ccc(N3CCOCC3)cc2)nn1-c1ccccc1Cl | 3.2% (inactive) |
| O=C(O)CSc1cc(NS(=O)(=O)c2cccc([N+](=O)[O-])c2)c2ccccc2c1O | 16.9% (inactive) |

| Structure (SMILES) | inhibition |
| --- | --- |
| CC1(C)Cc2c(c(-c3ccco3)nc3sc4c(NCCO)ncnc4c23)CO1 | 16.6% (inactive) |
| Cc1nc(N2CCN(c3ccccn3)CC2)c2c(C)c(C(=O)Nc3ccc(F)cc3F)sc2n1 | 3.4% (inactive) |
| CCOc1ccccc1C(=O)OCC(=O)NCCNC(=O)COC(=O)c1ccccc1OCC | -4.3% (inactive) |
| COc1ccc(/C=N/n2c(C)nc3ccccc3c2=O)cc1 | -11.4% (inactive) |
| Cc1cc(/C=C2\Cc3ccccc3C2=O)c(C)n1-c1ccccc1 | 59.1% (active) |
| Nc1nnc(COc2ccccc2)s1 | -4.5% (inactive) |
| COc1ccc(OCC(=O)Nc2cc(-c3nn(C)c(=O)c4ccccc34)ccc2OC)cc1 | 46.6% (inactive) |
| CC1CCN(C(=O)Cn2c(=O)oc3ccccc32)CC1 | -2.3% (inactive) |
| CCCCCc1ccc(-c2ccc(/C=C/C(=O)O)cc2)nc1 | -82.7% (inactive) |
| COc1cccc(CNC(=O)C2CCC(=O)N(C3CC3)C2)c1OC (stereo not drawn) | -2.5% (inactive) |
| Cc1ccc(S(=O)(=O)NCCNC(=O)c2ccccc2)cc1 | -8% (inactive) |
| COc1ccc(S(=O)(=O)N(Cc2cc3cc(C)ccc3[nH]c2=O)CC2CCCO2)cc1 (stereo not drawn) | 16.6% (inactive) |
| CCOC(=O)c1nc2sc3c(c2c(=O)[nH]1)CCCC3 | 55.1% (active) and 4.8% (inactive) |
| O=C1OC(c2ccccc2)c2ccccc21 (stereo not drawn) | -11.5% (inactive) |
| Cc1ccc(S(=O)(=O)N2CCN3CCCC3C2)cc1 (stereo not drawn) | 17.2% (inactive) |
| COC(=O)CSc1nnc(CNC(=O)c2ccc(S(=O)(=O)N3CCCCC3)cc2)n1C | 12.8% (inactive) |
| O=C(COC(=O)/C(=C/c1cccs1)c1cccs1)NC(c1ccccc1)c1ccccc1 | -12.9% (inactive) |
| O=S(=O)(NCc1ccccn1)c1cc(Cl)ccc1Cl | -6% (inactive) |
| CCn1nc(C(=O)OCC(=O)c2cc(C)n(Cc3cccs3)c2C)c2ccccc2c1=O | -20.7% (inactive) |
| Cc1cnnn1-c1cccc([N+](=O)[O-])c1 | -9.2% (inactive) |
| CCOC(=O)c1[nH]c2ccc(OCC)cc2c1NC(=O)CN1CCC2(CC1)OCCO2 | -2.2% (inactive) |
| CN(C)/N=C/C=C1\CC/C(=C\c2ccc(Br)cc2)C1=O | -21.2% (inactive) |
| O=C(O)CC(NC(=O)c1cccc([N+](=O)[O-])c1)c1ccc2c(c1)OCO2 (stereo not drawn) | 14.8% (inactive) |
| O=C(Nc1nc2ccc(F)cc2s1)c1ccccn1 | 82.1% (active) |
| CCOc1ccc(/C=N/n2c(C)nnc2C)cc1OC | 8% (inactive) |

| Structure (SMILES) | inhibition |
| --- | --- |
| O=C(O)COc1ccccc1/C=N/n1c(C2CCCCC2)n[nH]c1=S | 17.3% (inactive) |
| Cc1nc2sccn2c(=O)c1S(=O)(=O)Nc1ccc(N2CCOCC2)c(Cl)c1 | 33.7% (inactive) |
| O=C(Nc1ccc(C(=O)OC2CCCCC2)cc1)c1ccncc1 | 61.2% (active) |
| Cc1nnsc1C(=O)NC1CCCc2c1cnn2-c1ccccc1F (stereo not drawn) | 51.1% (active) |
| O=C(NCCNc1ccc(Cl)cc1[N+](=O)[O-])c1ccccc1F | -16.6% (inactive) |
| O=C(COC(=O)CCC(=O)c1cccs1)Nc1ccc(Cl)cn1 | -14% (inactive) |
| Cn1c(Sc2ccccc2Cl)c(C=O)c2ccccc21 | 36.9% (inactive) |
| CN1/C(=C\C=C(/C#N)C(=O)Nc2ccc(Cl)cc2)C(C)(C)c2ccccc21 | 50.6% (active) |
| CCN(CC)c1ccc(/C=N/N2CCN(Cc3ccccc3Cl)CC2)cc1 | 4.7% (inactive) |
| Cc1cc(-c2csc(N)n2)c(C)n1Cc1ccco1 | 1.7% (inactive) |
| CCOC(=O)C1=NN(c2ccccc2)C2C(=O)N(c3ccccc3OC)C(=O)C12 (stereo not drawn) | 21.2% (inactive) |
| N#CC(c1nc2ccccc2nc1N1CCCCC1)S(=O)(=O)c1ccc(Cl)cc1 (stereo not drawn) | 55.3% (active) |
| Cn1c(N/N=C/c2cc3ccccc3nc2Cl)nc2ccccc21 | -51% (inactive) |
| Cc1cc(C(=O)Nc2cccc(/C=C/C(=O)O)c2)c(C)o1 | 5.6% (inactive) |
| COCC(C)n1c(C)cc(C(=O)COC(=O)CNC(=O)c2ccccc2)c1C (stereo not drawn) | 20.5% (inactive) |
| CC(=O)c1cccc(NC(=O)N2CCCCCC2)c1 | 6.3% (inactive) |
| CCn1c(SCC(=O)Nc2nc(-c3ccccc3)cs2)nnc1-c1ccccc1O | 11.1% (inactive) |
| Cc1cc(C(=O)CN2CCCCC2)c(C)n1-c1ccc(F)cc1 | -23.5% (inactive) |
| COc1ccc(N(CC(=O)NC(C)(C)C)C(=O)CCC(=O)Nc2nccs2)cc1 | 5.1% (inactive) |
| CCCCCCCCCc1nc2sc3c(c2c(=O)n1NC(=O)c1ccc([N+](=O)[O-])cc1)CC(C)(C)OC3 | 57% (active) |
| Nc1ccc2c(c1)N=[N+]([O-])c1cc(N)ccc1C2 | 4.2% (inactive) |
| CN(C)N1C(N)=C(C#N)C(c2ccc(F)cc2)C2=C1CC(C)(C)CC2=O (stereo not drawn) | -11.2% (inactive) |
| CCC/C(=N\NC(=O)CNC(=O)/C=C/c1ccco1)c1ccccc1 | 6.6% (inactive) |
| COc1ccc(-c2noc(CN3CCOCC3)n2)cc1OC | -8.7% (inactive) |
| Cc1cccc2cc(CN(Cc3ccco3)C(=O)Nc3cccc(C#N)c3)c(Cl)nc12 | 55.3% (active) |

| Structure (SMILES) | inhibition |
| --- | --- |
| O=C(CCl)N(c1ccccc1)C1CCS(=O)(=O)C1 (stereo not drawn) | 1.5% (inactive) |
| Cc1ccc(C(=O)NS(=O)(=O)c2ccc(C)cc2)cc1 | -1.5% (inactive) |
| CC1(C)CC(NC(=O)c2cccc3ccccc23)CC(C)(C)N1 | -1.7% (inactive) |
| COc1cc(OC)cc(C(=O)N[C@H](C(=O)NCc2ccco2)C(C)C)c1 | 4.8% (inactive) |
| O=C(Oc1c(Cl)cc(Cl)c2cccnc12)c1cccc([N+](=O)[O-])c1 | 96.1% (active) |
| O=C(CCCn1c(=S)[nH]c2cc3c(cc2c1=O)OCO3)N1CCN(c2ccccc2)CC1 | 12.2% (inactive) |
| CCCn1c(SCC(=O)NC2CCCCC2)nnc1-c1ccccn1 | 22.2% (inactive) |
| O=C(NC(O)C(=O)c1ccccc1)c1cccs1 (stereo not drawn) | 10% (inactive) |
| COc1cc(/C=C2\CC/C(=C\c3cc(OC)c(OC)c(OC)c3)C2=O)cc(OC)c1OC | -18.8% (inactive) |
| O=C(CSc1nc2ccccc2s1)N/N=C/c1ccc(C(=O)O)cc1 | 12.9% (inactive) |
| Cc1cc(C=C2C(=O)c3ccccc3C2=O)c(C)n1-c1ccc(Cl)cc1 | 19.2% (inactive) |
| Cc1cc(C)cc(OCC(=O)Nc2ccncc2)c1 | 29.4% (inactive) |
| O=C(NCCc1ccc(F)cc1)Nc1ccccc1 | -13.6% (inactive) |
| O=c1cc(O)c2sc(Nc3cccc(C(F)(F)F)c3)nc2[nH]1 | 16.5% (inactive) |
| O=c1sc2ccccc2c(N2CCOCC2)c1[N+](=O)[O-] | 8.4% (inactive) |
| CN1CCN(C(=O)C2CC(=O)N(c3ccc(Cl)cc3)C2)CC1 (stereo not drawn) | -8.8% (inactive) |
| Nc1cc(=O)[nH]c(SCc2ccc(Cl)cc2Cl)n1 | 58.1% (active) |
| COc1ccccc1C1(O)C(=O)Nc2ccccc21 (stereo not drawn) | 24.1% (inactive) |
| CCOc1cc(/C=C2\C(=N)N3N=C(C)SC3=NC2=O)ccc1OCCOc1cccc(OC)c1 | 7.2% (inactive) |
| CCOc1ccccc1N(CC(=O)NCC1CCCO1)C(=O)CNS(=O)(=O)c1ccccc1 (stereo not drawn) | -15.5% (inactive) |
| COc1ccccc1-n1c(SCC(=O)N2CCOCC2)nc2ccccc2c1=O | 2.8% (inactive) |
| O=C(COc1cccc(Cl)c1)Nc1nc(-c2ccc(S(=O)(=O)N3CCOCC3)cc2)cs1 | -0.1% (inactive) |
| CCCc1cc(=O)n2nc(N3CCC(C(=O)N4CCN(c5ccc(OC)cc5)CC4)CC3)sc2n1 | 62.2% (active) |
